The record followed here is PubChem BioAssay (NCATS).

Inconclusive results are not listed. Where a call stands in place of a potency, no number is given. The source made the active and inactive calls. Calls follow the shape of the dose curve; as a rule, active = well fitted activation curve with a large enough effect; inconclusive = small, poorly fitted or top-dose-only effect, or another doubt; inactive = no such curve, though single readings can be large or run the other way.
Potency is read from the fitted curve at half-maximal effect.

This assay addresses Rap guanine nucleotide exchange factor 3 (Homo sapiens) (UniProt O95398). As to the kind of experiment: Counterscreen qHTS for agonist of cAMP-regulated guanine nucleotide exchange factor 3 (EPAC1) (AID 1645889). Also: nearly all actives have a fitted effect of over 40% in size. The note with it: EPAC1 Rap1B-BODIPY-GDP exchange, fluorescence; series mostly up to 154 µM. In outline: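 Measured: fluorescence of BODIPY-GDP bound to Rap1B, which falls as exchange proceeds. Conditions include 50 uM competing GDP, 5 and 30 min reads, and a later cAMP challenge for antagonist detection.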
For `CCN(CC)c1ccc2cc(C(=O)NNC(=O)c3ccc(S(=O)(=O)N4CCCCC4)cc3)c(=O)oc2c1`, the Potency entry was “inactive”. The same measure, in the same setting: the value for `O=C1c2ccccc2-c2onc3c(Br)cc(NC4CCCCC4)c1c23` was “inactive”. Same read-out and setting: the value for `COc1cc2c(cc1OC)C1(C)N(CC2)C(C(C)=O)=NN1c1ccc(Cl)cc1` (stereo unspecified) was 3.55 µM (active). The same measure, in the same setting: the value for `COC(=O)C1=NN(c2ccc(C)cc2)C2(S1)SC(C(C)=O)=C(C)N2c1ccccc1` (stereo unspecified) was “inactive”; that for `CCCCNc1ccc2c3c(cccc13)C(=O)N(CCCC)C2=O` was 20 µM (active); that for `COC(=O)c1cc2oc(C)cc2n1Cc1ccc(C)cc1` was “inactive”. Turning to `O=C(C1=NN(c2ccccc2)C2C(=O)N(c3ccccc3)C(=O)C12)c1ccccc1` (stereo unspecified), the Potency was 15.8 µM (active). For the compound `O=C1N(Cc2ccccc2)c2ccc(Cl)cc2C12OCCO2`, the activation was 35.6% [at 30.8 µM] (inactive).

Turning to `Cc1cc([N+](=O)[O-])c2[nH]c(C(=O)N/N=C/c3ccccc3C(=O)O)c(-c3ccccc3)c2c1`, the Potency result was “inactive”. In the case of `COc1cccc(C(=O)c2sc3nc(-c4ccccc4)cc(C(F)(F)F)c3c2N)c1`, the Potency is 56.2 µM (active). For the compound `COc1ccc(NC(=O)c2csc3c2CCCCC3)c(OC)c1`, the Potency entry was “inactive”.
